Only some compounds are listed: those with a hit (about 8.9% of all), similar ones and a draw of the others.
IMPase cell inh: qHTS Assay for Identifying the Cell-Membrane Permeable IMPase Inhibitors; Inositol monophosphatase 1 (Rattus norvegicus), P97697; CHO-M1 cells, IP1 accumulation, HTRF TR-FRET ratio; inhibition (IP1 accumulation), % at 46.1 µM; 120,000 tested, under 10 active; AID 901, 2007; active = well fitted curve in the direction sought with a large enough effect in the signal ratio, not every such curve was filed as active; inconclusive = small, poorly fitted or top-dose-only effect, or a change in a side signal; inactive = no such curve, though single readings can be large or run the other way; the % refers to the signal ratio;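 note: cells stimulated with carbachol in lithium chloride buffer; higher means more IMPase inhibition seen as more IP1 and lower FRET ratio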
Target sequence (P97697 whole entry, looked up): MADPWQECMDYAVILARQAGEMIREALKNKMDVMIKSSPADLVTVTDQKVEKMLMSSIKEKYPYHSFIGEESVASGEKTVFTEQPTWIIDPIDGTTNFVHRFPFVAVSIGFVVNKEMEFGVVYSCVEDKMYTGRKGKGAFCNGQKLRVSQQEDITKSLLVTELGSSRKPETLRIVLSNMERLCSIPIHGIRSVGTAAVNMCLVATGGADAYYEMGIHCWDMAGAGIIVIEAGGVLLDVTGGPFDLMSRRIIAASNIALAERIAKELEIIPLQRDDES
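Carbachol-driven Gq signalling in CHO-M1 cells (2000/well) generates IP1. Compounds that block IMPase raise IP1 and so reduce the FRET signal from Eu-anti-IP1 and d2-IP1 after a 10 min room-temperature lysis.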
HPGD block: qHTS Assay for Inhibitors of HPGD (15-Hydroxyprostaglandin Dehydrogenase); Potency, µM, usual class: inhibitors; purified HPGD, NADH fluorescence kinetic, PGE2 substrate; 150,000 tested, 4.3% active; active = well fitted inhibition curve with a large enough effect, not every such curve was filed as active; inconclusive = small, poorly fitted or top-dose-only effect, or another doubt; inactive = no such curve, though single readings can be large or run the other way
Target sequence (P15428 whole entry, looked up): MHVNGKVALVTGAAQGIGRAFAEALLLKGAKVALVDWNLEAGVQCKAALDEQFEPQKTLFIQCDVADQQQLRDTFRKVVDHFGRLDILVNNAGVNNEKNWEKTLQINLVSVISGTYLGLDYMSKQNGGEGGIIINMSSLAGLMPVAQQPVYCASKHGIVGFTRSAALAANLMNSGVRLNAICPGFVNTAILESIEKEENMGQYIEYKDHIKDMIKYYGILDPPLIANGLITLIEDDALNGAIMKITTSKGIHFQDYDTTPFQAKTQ
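20 nM HPGD preincubated 15 min at room temperature with compound in 50 mM Tris-HCl pH 8, 0.01% Tween 20. Started with 1 mM NAD+ and 30 uM prostaglandin E2; NADH fluorescence (360/450 nm) read 5 times over 30-s intervals, last minus first.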
ALOX12 inhib: qHTS Assay for Inhibitors of 12-hLO (12-human lipoxygenase); AID 1452, 2008; 150,000 tested, 0.12% active; Polyunsaturated fatty acid lipoxygenase ALOX12 (Homo sapiens), P18054; Potency, µM (top dose mostly 57.1 µM), usual class: inhibitors; purified 12-hLO, xylenol orange hydroperoxide absorbance; note: nearly all actives have a fitted effect of over 55% in size
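Xylenol orange chromogenic assay: hydroperoxide from 12hLO oxidises Fe(II), giving red-shifted Fe(III)-XO absorbance. Conditions: 150 nM enzyme, 40 uM arachidonic acid, 25 mM Hepes pH 7.0, 0.01% Triton X-100, 30 min, room temperature.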
NPSR antag: qHTS Assay for Antagonists of the Neuropeptide S Receptor: cAMP Signal Transduction; Potency, µM (series often up to 38.3 µM), actives largely listed as inhibitors; Q6W5P4; CHO-NPSR cells, cAMP TR-FRET, antagonist mode; AID 1461, 2008; 220,000 tested, 1% active; note: nearly all actives have a fitted effect of over 50% in size
IMPase Li inh: qHTS Assay for Identifying the Cell-Membrane Permeable IMPase Inhibitors: Potentiation with Lithium | CHO-M1 cells, IP1 TR-FRET (IP-One), carbachol + lithium | Potency, µM (doses to about 59.4 µM), actives largely listed as inhibitors | 210,000 tested, 0.35% active | AID 1457, 2008;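 note: IP1 builds up when IMPase is blocked and the TR-FRET signal falls; nearly all actives have a fitted effect of over 50% in size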
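Lithium-sensitised IP1 accumulation assay; M1-expressing CHO cells treated 30 min at 37C with compound. Competitive antibody detection by time-resolved FRET followed a 10 min room-temperature lysis step.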
ALDH1A1 block: qHTS Assay for Inhibitors of Aldehyde Dehydrogenase 1 (ALDH1A1). Aldehyde dehydrogenase 1A1 (Homo sapiens), P00352. Purified ALDH1A1, NADH fluorescence, propionaldehyde substrate. Potency, µM (doses to about 75.3 µM), most hits filed as inhibitors. 220,000 tested, 7.3% active; active = well fitted inhibition curve with a large enough effect, not every such curve was filed as active; inconclusive = small, poorly fitted or top-dose-only effect, or another doubt; inactive = no such curve, though single readings can be large or run the other way
Large screens that a line does not name were inactive. Unless noted, calls come from the whole dose curve; as a rule, active = well fitted curve in the direction sought with a large enough effect; inconclusive = small, poorly fitted or top-dose-only effect, or another doubt; inactive = no such curve, though single readings can be large; an effect the other way counts as inactive or inconclusive.

CC(=O)n1c2c(c3ccccc31)OC(N)=C(C#N)C2c1ccc(C(C)C)cc1 (centres undefined)	ALDH1A1 block inconclusive
CCOC(=O)C1CCN(CC(=O)Nc2cc(C)c3c(=O)oc4ccccc4c3n2)CC1	none (no result: HPGD block, ALOX12 inhib, NPSR antag, IMPase Li inh, ALDH1A1 block)
Cn1c(NNC(=O)CCC2CCCCC2)cc(=O)n(C)c1=O	ALDH1A1 block inconclusive (no result: IMPase cell inh)
COCCCNc1ncnc2c1cnn2-c1ccc(C)cc1C	HPGD block 7.9µM
Cc1cccc(NC(=S)N2CCCN(c3ncccc3[N+](=O)[O-])CC2)c1	ALDH1A1 block 14µM (no result: IMPase cell inh, HPGD block, ALOX12 inhib, IMPase Li inh)
CCOc1ccc(NC(=O)Cc2ccccc2)cc1	HPGD block 13µM (no result: IMPase cell inh)
O=C(NC(=S)Nc1ccc2c(c1)OCCO2)c1ccco1	none (no result: IMPase cell inh, HPGD block, ALOX12 inhib, IMPase Li inh, ALDH1A1 block)
CC(=O)c1cc(F)c(N2CCN(CCC#N)CC2)cc1C	ALDH1A1 block 28.2µM
Cc1ccccc1Cn1c(=O)n(-c2ccccc2)c(=O)c2ccc(C(=O)NCc3ccco3)cc21	none (no result: IMPase cell inh)
Brc1cc(Br)c2ncnc(N3CCCCC3)c2c1	IMPase cell inh inconclusive, NPSR antag 7.9µM, IMPase Li inh 13µM
COc1ccc(N(C(=O)c2ccccc2C)S(=O)(=O)c2ccc(Cl)cc2)cc1	none (no result: HPGD block, ALOX12 inhib, NPSR antag, IMPase Li inh, ALDH1A1 block)
COc1ccc(-n2cnc3cc(NS(=O)(=O)c4ccccc4)ccc32)cc1	HPGD block 11.2µM, ALDH1A1 block inconclusive
COc1ccc2ccccc2c1C1CC(=O)N2CN(C)CSC2=C1C#N (centres undefined)	HPGD block 6.3µM, ALOX12 inhib inconclusive, ALDH1A1 block 8.9µM
CC1CCc2c(sc(NC(=O)c3ccc(Cn4cc([N+](=O)[O-])cn4)o3)c2C#N)C1 (centres undefined)	ALDH1A1 block 25.1µM
CCOc1ccc(C2C(C(=O)c3ccco3)=C(O)C(=O)N2Cc2cccnc2)cc1OC (centres undefined)	IMPase Li inh 11µM, ALDH1A1 block 25µM
COc1cccc(-c2csc(N3CCN(C(=O)Nc4ccc(F)cc4)CC3)n2)c1	ALDH1A1 block inconclusive
O=C(CNc1ccc(F)cc1)N/N=C/C1CC=CCC1 (centres undefined)	ALDH1A1 block inconclusive (no result: IMPase cell inh, HPGD block, ALOX12 inhib)
Cc1ccc(Nc2nnc(C3C(=O)N(C)C4(C)CC3c3cc(Br)ccc3O4)s2)cc1 (centres undefined)	ALDH1A1 block inconclusive (no result: IMPase cell inh)
CCOC(=O)c1c(NC(=O)c2noc(C)c2[N+](=O)[O-])sc(C(C)=O)c1C	ALDH1A1 block 25.1µM (no result: IMPase cell inh, HPGD block, ALOX12 inhib)
O=C(Cc1ccc([N+](=O)[O-])cc1)NCc1ccc2c(c1)OCO2	none (no result: IMPase cell inh)
COc1cccc(OC)c1C(=O)N1CCN(Cc2ccncc2)CC1	ALDH1A1 block 14µM
Cc1ccc(OCc2n[nH]c(=S)n2C2CCCCC2)cc1	HPGD block 14µM, ALDH1A1 block 14µM
N#CCN1C(=O)C2CCCN2c2ccc(S(=O)(=O)N3CCOCC3)cc21 (centres undefined)	ALDH1A1 block 10µM (no result: IMPase cell inh, HPGD block, ALOX12 inhib)
O=C(CSc1nnc(-c2ccco2)n1Cc1ccccc1)OC1CCCCC1	HPGD block 25µM, ALDH1A1 block inconclusive
CC(=O)Nc1ccc(C(=O)N/N=C(\C)CC(=O)Nc2ccc(OCc3ccccc3)cc2)cc1	none (no result: IMPase cell inh)
c1ccc(-c2nn3c(Cn4nnc5ccccc54)nnc3s2)cc1	HPGD block 10µM, ALDH1A1 block 3.2µM
NC(=S)N=Nc1c(O)n(Cc2ccccc2)c2ccccc12	ALDH1A1 block 2.5µM (no result: IMPase cell inh)
CCCCN(Cc1ccccc1)S(=O)(=O)c1ccc2[nH]c(=O)oc2c1	ALDH1A1 block 5µM
COCCn1c(=O)c(-c2ccc(OC)cc2)nc2cnc(Oc3ccccc3)nc21	HPGD block inconclusive, ALDH1A1 block inconclusive (no result: IMPase cell inh, NPSR antag)
O=C(O)c1ccccc1	none (no result: IMPase cell inh, NPSR antag)
Fc1ccc(NC(=S)NCc2cccnc2)cc1	none (no result: IMPase cell inh, HPGD block, ALOX12 inhib)
COc1ccc(CCNC(=O)Cc2ccc([N+](=O)[O-])cc2)cc1OC	none (no result: IMPase cell inh, HPGD block, ALOX12 inhib, IMPase Li inh)
